Reference: PubChem BioAssay (NCI)
About 79,000 compounds went through this panel and 15% of them were active in at least one assay; those are over-represented in the sample as a whole. The source made the active and inactive calls. Cut-off read from the data, not from the text of the source: active = growth inhibition above about 70%; inactive = the rest.

Legend:
[1] = NCI Yeast Anticancer Drug Screen. Data for the rad52 strain (AID 147);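 note: 0% = growth of vehicle-treated control cultures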; conditions: S. cerevisiae rad52 mutant growth inhibition, stronger effect = higher value
Procedure, shortened: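 Vehicle-treated cultures served as the reference for growth inhibition of compound-exposed yeast bearing a DNA repair mutation.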

[2] = NCI Yeast Anticancer Drug Screen. Data for the rad50EPP+ strain (AID 151);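 note: 0% = growth of vehicle-treated control cultures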; conditions: S. cerevisiae rad50 mutant strain, stronger effect = higher value
Procedure, shortened: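 In this screen, rad50EPP+ yeast were exposed to compounds. Growth inhibition was scored against vehicle-treated controls.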

[3] = NCI Yeast Anticancer Drug Screen. Data for the rad50 strain (AID 155);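 note: 0% = growth of vehicle-only cultures of the same strain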; conditions: S. cerevisiae rad50 strain growth inhibition, stronger effect = higher value
Procedure, shortened: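 Readout: growth inhibition relative to vehicle-treated cultures. Compound exposure was carried out in a genetically defined yeast strain deficient in DNA damage repair.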

[4] = NCI Yeast Anticancer Drug Screen. Data for the mec2-1 strain (AID 157); conditions: S. cerevisiae mec2-1 strain, stronger effect = higher value
Procedure, shortened: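 Vehicle-treated cultures served as reference for growth inhibition of compound-exposed mec2-1 yeast.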

[5] = NCI Yeast Anticancer Drug Screen. Data for the rad14 strain (AID 159);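 note: 0% = growth of vehicle-treated control cultures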; conditions: S. cerevisiae rad14 strain growth inhibition, stronger effect = higher value
Procedure, shortened: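 Growth inhibition vs vehicle controls; genetically altered yeast strain (DNA damage repair defect) treated with test compounds.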

[6] = NCI Yeast Anticancer Drug Screen. Data for the sgs1 mgt1 strain (AID 161);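 note: 0% = growth of cultures given vehicle only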; conditions: S. cerevisiae sgs1 mgt1 strain, stronger effect = higher value
Procedure, shortened: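 Inhibition of yeast growth, normalised to vehicle-treated controls, is reported for a strain bearing genetic alterations in DNA damage repair.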

[7] = NCI Yeast Anticancer Drug Screen. Data for the CLN2oe strain (AID 163);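 note: 0% = growth of vehicle-only control cultures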; conditions: S. cerevisiae CLN2oe strain, stronger effect = higher value
Procedure, shortened: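 Inhibition relative to vehicle-treated yeast is reported. Cells: strain with genetic alteration in cell-cycle control, grown with compound.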

[8] = NCI Yeast Anticancer Drug Screen. Data for the cln2 rad14 strain (AID 165);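 note: 0% = growth equal to vehicle treated cultures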; conditions: S. cerevisiae cln2 rad14 strain, stronger effect = higher value
Procedure, shortened: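 Each compound was tested on cln2 rad14 yeast. Inhibition of growth was calculated against vehicle-exposed controls.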

[9] = NCI Yeast Anticancer Drug Screen. Data for the bub3 strain (AID 167); conditions: S. cerevisiae bub3 mutant strain, stronger effect = higher value
Procedure, shortened: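 Readout: yeast growth inhibition, expressed relative to vehicle-only wells. The test organism is a mutant strain from a panel with lesions in DNA repair or checkpoint genes.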

[10] = NCI Yeast Anticancer Drug Screen. Data for the wt2 strain (AID 169);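 note: 0% = growth of vehicle-treated yeast cultures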; conditions: S. cerevisiae wt2 strain growth inhibition, stronger effect = higher value
Procedure, shortened: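 Inhibition of yeast growth was determined after compound treatment, normalised to controls receiving only vehicle.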

[11] = NCI Yeast Anticancer Drug Screen. Data for the mlh1 rad18 strain (AID 175); conditions: S. cerevisiae mlh1 rad18 strain growth inhibition, stronger effect = higher value
Procedure, shortened: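 Vehicle-treated cultures served as the reference for growth inhibition in a yeast strain carrying DNA damage repair alterations exposed to each compound.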

[12] = NCI Yeast Anticancer Drug Screen. Data for the rad18 strain (AID 177); conditions: S. cerevisiae rad18 mutant growth inhibition, stronger effect = higher value
Procedure, shortened: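 Test articles were incubated with altered yeast defective in DNA damage repair. Results are given as inhibition of growth versus vehicle.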

[13] = NCI Yeast Anticancer Drug Screen. Data for the wt1 strain (AID 149);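 note: 0% = growth of vehicle-treated wt1 cultures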; conditions: S. cerevisiae wt1 strain (SPY 50644) growth inhibition, stronger effect = higher value
Procedure, shortened: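 Growth inhibition read against vehicle controls after compound exposure of the wt1 yeast strain.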

[14] = NCI Yeast Anticancer Drug Screen. Data for the mgt1 strain (AID 153); conditions: S. cerevisiae mgt1 mutant growth inhibition, stronger effect = higher value
Procedure, shortened: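 mgt1 strain exposed; growth vs vehicle control recorded as inhibition.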

[15] = NCI Yeast Anticancer Drug Screen. Data for the sgs1 strain (AID 173);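 note: 0% = growth of vehicle-only control cultures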; conditions: S. cerevisiae sgs1 mutant, stronger effect = higher value
Procedure, shortened: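 Screen format: yeast with repair or checkpoint alterations, compound exposure, growth read relative to vehicle.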

[16] = NCI Yeast Anticancer Drug Screen. Data for the mlh1 strain (AID 171);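 note: 0% = growth of vehicle-treated control cultures of the same strain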; conditions: S. cerevisiae mlh1 strain growth inhibition, stronger effect = higher value
Procedure, shortened: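 Vehicle-normalised growth inhibition of a repair- or checkpoint-altered yeast strain following compound treatment.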

[17] = at 5.0 µM (retest, dose inferred, filed as 0.5)
[18] = at 50.0 µM (retest, dose inferred, filed as 5.0)

Measured: growth inhibition

O=C1CSc2cc([N+](=O)[O-])ccc2N1
active: [9]; at 33.0 µM 74% | [9]; [18] 79% | [9]; at 50.0 µM 70.2% | [9]; at 100.0 µM 91%
inactive: [1]; at 1.2 µM 10% | [1]; at 3.7 µM 6% | [1]; at 11.0 µM 9% | [1]; at 33.0 µM 16% | [1]; at 100.0 µM 15% | [2]; at 1.2 µM -9% | [2]; at 3.7 µM 3% | [2]; at 11.0 µM -4% | [2]; at 33.0 µM 3% | [2]; at 100.0 µM -6% | [3]; at 1.2 µM -20% | [3]; at 3.7 µM -6% | [3]; [17] -1% | [3]; at 11.0 µM -22% | [3]; at 33.0 µM -18% | [3]; [18] -14% | [3]; at 50.0 µM 21.1% | [3]; at 100.0 µM -17% | [4]; at 1.2 µM -4% | [4]; at 3.7 µM -5% | [4]; [17] -31% | [4]; at 11.0 µM -10% | [4]; at 33.0 µM -21% | [4]; [18] -12% | [4]; at 50.0 µM -18.1% | [4]; at 100.0 µM -22% | [5]; at 1.2 µM -16% | [5]; at 3.7 µM -7% | [5]; at 11.0 µM -6% | [5]; at 33.0 µM -10% | [5]; at 100.0 µM -11% | [6]; [17] -14% | [6]; [18] -14% | [6]; at 50.0 µM -11% | [7]; at 1.2 µM -3% | [7]; at 3.7 µM -14% | [7]; at 11.0 µM -8% | [7]; at 33.0 µM -19% | [7]; at 100.0 µM -13% | [8]; [17] 23% | [8]; [18] 27% | [8]; at 50.0 µM 22.4% | [9]; at 1.2 µM 8% | [9]; at 3.7 µM 9% | [9]; [17] 0% | [9]; at 11.0 µM 23% | [10]; at 1.2 µM 19% | [10]; at 3.7 µM 23% | [10]; at 11.0 µM 14% | [10]; at 33.0 µM 21% | [10]; at 100.0 µM 4% | [11]; [17] -15% | [11]; [18] -2% | [11]; at 50.0 µM -5.25% | [12]; at 1.2 µM 0% | [12]; at 3.7 µM -18% | [12]; at 11.0 µM -3% | [12]; at 33.0 µM -2% | [12]; at 100.0 µM -13%

CC(=O)OCc1ccc(O)c(C=O)c1
active: [3]; at 50.0 µM 77.5% | [5]; at 100.0 µM 81% | [6]; [18] 89% | [9]; [18] 82% | [12]; at 33.0 µM 83% | [12]; at 100.0 µM 89%
inactive: [13]; at 1.2 µM -26% | [13]; at 3.7 µM -4% | [13]; at 11.0 µM -23% | [13]; at 33.0 µM 8% | [13]; at 100.0 µM 18% | [2]; at 1.2 µM -6% | [2]; at 3.7 µM -2% | [2]; at 11.0 µM -10% | [2]; at 33.0 µM 14% | [2]; at 100.0 µM 60% | [14]; at 1.2 µM -24% | [14]; at 3.7 µM -17% | [14]; at 11.0 µM -18% | [14]; at 33.0 µM 6% | [14]; at 100.0 µM 25% | [3]; at 1.2 µM -5% | [3]; at 3.7 µM -20% | [3]; [17] 16% | [3]; at 11.0 µM 10% | [3]; at 33.0 µM 6% | [3]; [18] 66% | [3]; at 100.0 µM 59% | [4]; at 1.2 µM -13% | [4]; at 3.7 µM -13% | [4]; [17] 0% | [4]; at 11.0 µM -29% | [4]; at 33.0 µM -11% | [4]; [18] 41% | [4]; at 50.0 µM 56.9% | [4]; at 100.0 µM 35% | [5]; at 1.2 µM -5% | [5]; at 3.7 µM -2% | [5]; at 11.0 µM 2% | [5]; at 33.0 µM 14% | [6]; [17] 36% | [6]; at 50.0 µM 62.5% | [8]; [17] 15% | [8]; [18] 30% | [8]; at 50.0 µM 49.7% | [9]; at 1.2 µM -7% | [9]; at 3.7 µM -7% | [9]; [17] 25% | [9]; at 11.0 µM -7% | [9]; at 33.0 µM -8% | [9]; at 50.0 µM 2.85% | [9]; at 100.0 µM -11% | [10]; at 1.2 µM -36% | [10]; at 3.7 µM -30% | [10]; at 11.0 µM -28% | [10]; at 33.0 µM -11% | [10]; at 100.0 µM 32% | [15]; at 1.2 µM -11% | [15]; at 3.7 µM -5% | [15]; at 11.0 µM 10% | [15]; at 33.0 µM 34% | [15]; at 100.0 µM 63% | [11]; [17] 26% | [11]; [18] 61% | [11]; at 50.0 µM 48.7% | [12]; at 1.2 µM -13% | [12]; at 3.7 µM 9% | [12]; at 11.0 µM 54%

O=[n+]1c2ccc(Cl)cc2n([O-])c2ccc(Cl)cc21
active: [2]; at 100.0 µM 74% | [3]; at 100.0 µM 81% | [11]; [18] 84%
inactive: [13]; at 1.2 µM -2% | [13]; at 3.7 µM 2% | [13]; at 11.0 µM 2% | [13]; at 33.0 µM 7% | [13]; at 100.0 µM 12% | [2]; at 1.2 µM 9% | [2]; at 3.7 µM 18% | [2]; at 11.0 µM 35% | [2]; at 33.0 µM 57% | [14]; at 1.2 µM -3% | [14]; at 3.7 µM -1% | [14]; at 11.0 µM 2% | [14]; at 33.0 µM 5% | [14]; at 100.0 µM 10% | [3]; at 1.2 µM 9% | [3]; at 3.7 µM 19% | [3]; [17] -9% | [3]; at 11.0 µM 39% | [3]; at 33.0 µM 61% | [3]; [18] 47% | [3]; at 50.0 µM -5.4% | [4]; at 1.2 µM -1% | [4]; at 3.7 µM 0% | [4]; [17] 1% | [4]; at 11.0 µM 2% | [4]; at 33.0 µM 9% | [4]; [18] -5% | [4]; at 50.0 µM -1% | [4]; at 100.0 µM 15% | [5]; at 1.2 µM 0% | [5]; at 3.7 µM 2% | [5]; at 11.0 µM 4% | [5]; at 33.0 µM 6% | [5]; at 100.0 µM 10% | [6]; [17] -4% | [6]; [18] 20% | [6]; at 50.0 µM 13.3% | [7]; at 1.2 µM -1% | [7]; at 3.7 µM 0% | [7]; at 11.0 µM 0% | [7]; at 33.0 µM -1% | [7]; at 100.0 µM -1% | [8]; [17] -10% | [8]; [18] -13% | [8]; at 50.0 µM -74.2% | [9]; at 1.2 µM -1% | [9]; at 3.7 µM 0% | [9]; [17] 11% | [9]; at 11.0 µM 2% | [9]; at 33.0 µM 9% | [9]; [18] 22% | [9]; at 50.0 µM -7.55% | [9]; at 100.0 µM 14% | [10]; at 1.2 µM -5% | [10]; at 3.7 µM -8% | [10]; at 11.0 µM 0% | [10]; at 33.0 µM -5% | [10]; at 100.0 µM 10% | [16]; at 1.2 µM -1% | [16]; at 3.7 µM 1% | [16]; at 11.0 µM 0% | [16]; at 33.0 µM 0% | [16]; at 100.0 µM 5% | [15]; at 1.2 µM -6% | [15]; at 3.7 µM -27% | [15]; at 11.0 µM 4% | [15]; at 33.0 µM 21% | [15]; at 100.0 µM 23% | [11]; [17] 11% | [11]; at 50.0 µM 11.7% | [12]; at 1.2 µM 4% | [12]; at 3.7 µM 12% | [12]; at 11.0 µM 25% | [12]; at 33.0 µM 37% | [12]; at 100.0 µM 63%
